Experiment [1] is described as follows: p53 stabilisation in HPV-positive human cells, imaging, p53-positive nuclei imaging, 24 h, 48 h (AID 1508601). The conditions noted are these: 24/48 h.
Experiment [2] addresses Cellular tumor antigen p53 (Homo sapiens) (UniProt P04637). The experiment is described as above. Particulars: 24/48 h, stronger effect = higher value.
Where [3] appears, read: measured here: cell number at 24 h, Library stock concentration: 80 uM.
[4] abbreviates: measured here: cell number at 24 h, Library stock concentration: 400 uM.
Setting [5] is: measured here: cell number at 24 h, Library stock concentration: 2 mM.
Where [6] appears, read: measured here: cell number at 24 h, Library stock concentration: 10 mM.
The mark [7] stands for this setting: measured here: cell number at 24 h, concentration not given here.
Setting [8] is: measured here: cell number at 48 h, Library stock concentration: 80 uM.
[9] abbreviates: measured here: cell number at 48 h, Library stock concentration: 400 uM.
[10] abbreviates: measured here: cell number at 48 h, Library stock concentration: 2 mM.
The mark [11] stands for this setting: measured here: cell number at 48 h, Library stock concentration: 10 mM.
The mark [12] stands for this setting: measured here: cell number at 48 h, concentration not given here.
Setting [13] is: Library stock concentration: 80 uM.
The mark [14] stands for this setting: Library stock concentration: 400 uM.
Where [15] appears, read: Library stock concentration: 2 mM.
[16] abbreviates: Library stock concentration: 10 mM.
[17] abbreviates: measured here: p53 positive nuclei at 24 h, Library stock concentration: 80 uM.
The mark [18] stands for this setting: measured here: p53 positive nuclei at 24 h, Library stock concentration: 400 uM.
Setting [19] is: measured here: p53 positive nuclei at 24 h, Library stock concentration: 2 mM.
[20] abbreviates: measured here: p53 positive nuclei at 24 h, Library stock concentration: 10 mM.
[21] abbreviates: measured here: p53 positive nuclei at 24 h, concentration not given here.

Hit rate of the full screen: of about 5,700 compounds, about 85 (1%) were called active. The sample holds actives, similar compounds and a random draw of the others, so the mix is not that of the screen. Rule as the data show it: active = p53-positive nuclei above about 36% (passing the limit was not always enough); inactive = the rest.

Chain of Cellular tumor antigen p53 (Homo sapiens) (P04637 whole entry, looked up): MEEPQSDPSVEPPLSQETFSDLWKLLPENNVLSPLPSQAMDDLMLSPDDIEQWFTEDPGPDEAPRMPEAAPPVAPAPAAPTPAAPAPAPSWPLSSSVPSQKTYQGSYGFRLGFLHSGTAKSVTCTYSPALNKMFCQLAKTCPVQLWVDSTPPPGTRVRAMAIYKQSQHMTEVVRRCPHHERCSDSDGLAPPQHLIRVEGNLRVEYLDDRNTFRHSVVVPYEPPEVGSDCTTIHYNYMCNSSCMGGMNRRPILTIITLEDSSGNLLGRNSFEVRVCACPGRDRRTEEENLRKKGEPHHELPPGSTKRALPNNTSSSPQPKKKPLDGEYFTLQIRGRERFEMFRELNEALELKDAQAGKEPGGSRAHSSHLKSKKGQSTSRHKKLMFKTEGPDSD

`NC(=O)c1ccc(-c2nc(-c3ccc4c(c3)OCCO4)c(-c3ccccn3)[nH]2)cc1`: the nuclei count, normalised in experiment [1] (setting [3]) stood at 108%; in experiment [1] (setting [4]), 108%; in experiment [1] (setting [5]), 103%; in experiment [1] (setting [6]) it was 105%; in experiment [1] (setting [7]) it was 114%; in experiment [1] (setting [8]), 111%. Further, the nuclei count, normalised in experiment [1] (setting [9]) was 111%; in experiment [1] (setting [10]), 103%; in experiment [1] (setting [11]), 99.9%; in experiment [1] (setting [12]) it was 116%. In addition, the p53-positive nuclei, normalised is 0.102% (inactive) in experiment [2] (setting [13]); 0.159% (inactive) in experiment [2] (setting [14]); -0.0937% (inactive) in experiment [2] (setting [15]); 0.066% (inactive) in experiment [2] (setting [16]); -0.0133% (inactive) in experiment [2] (concentration not given here); -0.0114% in experiment [2] (setting [17]). Moreover, the p53-positive nuclei, normalised in experiment [2] (setting [18]) was 0.0817%; in experiment [2] (setting [19]), -0.00675%; in experiment [2] (setting [20]), 0.138%; in experiment [2] (setting [21]), -0.0284%.

For `COc1nccnc1-c1ccc2c(c1)OCO2`, the nuclei count, normalised in experiment [1] (setting [7]) stood at 115%; in experiment [1] (setting [12]) it was 114%. Also, the p53-positive nuclei, normalised was -0.145% (inactive) in experiment [2] (concentration not given here) and -0.0884% in experiment [2] (setting [21]).

Consider `c1nc(-c2ccc3c(c2)OCCO3)c2sccc2n1`, for which the results for the nuclei count, normalised in experiment [1] (setting [7]) and in experiment [1] (setting [12]) were 74.2% and 38.4%, respectively. Moreover, the p53-positive nuclei, normalised in experiment [2] (concentration not given here) was 68.7% (active); in experiment [2] (setting [21]), 3%.

In the case of `CC=C1NC(=O)C2CSSCCC=CC(CC(=O)NC(C(C)C)C(=O)N2)OC(=O)C(C(C)C)NC1=O` (stereo not given), the nuclei count, normalised in experiment [1] (measured here: cell number at 24 h, Library stock concentration: 3.33 mM) was determined as 45.3%; in experiment [1] (measured here: cell number at 48 h, Library stock concentration: 3.33 mM), 13.5%. For the same molecule, the p53-positive nuclei, normalised is 138% (active) in experiment [2] (Library stock concentration: 3.33 mM) and 79.1% in experiment [2] (measured here: p53 positive nuclei at 24 h, Library stock concentration: 3.33 mM).

For the molecule `OC1CCC(Nc2ncc3nc(Nc4c(F)cc(F)cc4F)n(C4CCOC4)c3n2)CC1` (stereo not given), the nuclei count, normalised in experiment [1] (setting [3]) came to 108%; in experiment [1] (setting [4]) it was 111%; in experiment [1] (setting [5]), 106%; in experiment [1] (setting [6]), 114%; in experiment [1] (setting [8]), 111%; in experiment [1] (setting [9]), 111%. Besides, the nuclei count, normalised in experiment [1] (setting [10]) worked out at 112%; in experiment [1] (setting [11]), 113%. Also, the p53-positive nuclei, normalised was 0.0644% (inactive) in experiment [2] (setting [13]); -0.0934% (inactive) in experiment [2] (setting [14]); -0.0819% (inactive) in experiment [2] (setting [15]); -0.265% (inactive) in experiment [2] (setting [16]); 0.0898% in experiment [2] (setting [17]); -0.0608% in experiment [2] (setting [18]). For the same molecule, the p53-positive nuclei, normalised in experiment [2] (setting [19]) was -0.051%; in experiment [2] (setting [20]), -0.0545%.

Regarding `O=C1SC(=Cc2ccc(OCc3cccc(B(O)O)c3)cc2)C(=O)N1Cc1ccc(F)cc1`, the nuclei count, normalised stood at 110% in experiment [1] (setting [3]); 108% in experiment [1] (setting [4]); 110% in experiment [1] (setting [5]); 110% in experiment [1] (setting [6]); 102% in experiment [1] (setting [8]); 102% in experiment [1] (setting [9]). The nuclei count, normalised was found to be 109% in experiment [1] (setting [10]) and 113% in experiment [1] (setting [11]). For the same molecule, the p53-positive nuclei, normalised in experiment [2] (setting [13]) is 0.073% (inactive); in experiment [2] (setting [14]) it was 0.243% (inactive); in experiment [2] (setting [15]) it was 0.131% (inactive); in experiment [2] (setting [16]), -0.221% (inactive); in experiment [2] (setting [17]), 0.0618%; in experiment [2] (setting [18]) it was 0.065%. The p53-positive nuclei, normalised in experiment [2] (setting [19]) is 0.123%; in experiment [2] (setting [20]), -0.0586%.

For the molecule `CCN(CC)c1ccc(C=NNC(=O)c2ccc(O)cc2)cc1`, the nuclei count, normalised in experiment [1] (measured here: cell number at 24 h, Library stock concentration: 46 uM) was 111%; in experiment [1] (measured here: cell number at 24 h, Library stock concentration: 278 uM) it was 117%; in experiment [1] (measured here: cell number at 24 h, Library stock concentration: 1.67 mM), 121%; in experiment [1] (setting [6]), 79.3%; in experiment [1] (measured here: cell number at 48 h, Library stock concentration: 46 uM), 116%; in experiment [1] (measured here: cell number at 48 h, Library stock concentration: 278 uM), 118%. Further, the nuclei count, normalised in experiment [1] (measured here: cell number at 48 h, Library stock concentration: 1.67 mM) is 118%; in experiment [1] (setting [11]), 83.6%. Further, the p53-positive nuclei, normalised in experiment [2] (Library stock concentration: 46 uM) is -0.325% (inactive); in experiment [2] (Library stock concentration: 278 uM), -0.186% (inactive); in experiment [2] (Library stock concentration: 1.67 mM), -0.0464% (inactive); in experiment [2] (setting [16]) it was 1.02% (inactive); in experiment [2] (measured here: p53 positive nuclei at 24 h, Library stock concentration: 46 uM), -0.151%; in experiment [2] (measured here: p53 positive nuclei at 24 h, Library stock concentration: 278 uM), -0.0898%. The p53-positive nuclei, normalised stood at 0.0252% in experiment [2] (measured here: p53 positive nuclei at 24 h, Library stock concentration: 1.67 mM) and 0.906% in experiment [2] (setting [20]).

For the molecule `Nc1ccc(C(=O)O)c(O)c1` (tested in a mixture with another compound), the figures for the nuclei count, normalised in experiment [1] (setting [7]) and in experiment [1] (setting [12]) were 95.8% and 101%, respectively. In addition, the values for the p53-positive nuclei, normalised in experiment [2] (concentration not given here) and in experiment [2] (setting [21]) were 0.284% (inactive) and 0.00463%, respectively.

For `CCC(C)C(NC(=O)C(C(C)CC)N(C)C(C)=O)C(=O)NC(C(=O)NC(CC(C)C)C(=O)[C@@]1(C)CO1)C(C)O` (stereo not given in full), the nuclei count, normalised was found to be 52.8% in experiment [1] (setting [3]); 48.9% in experiment [1] (setting [4]); 47.9% in experiment [1] (setting [5]); 45.3% in experiment [1] (setting [6]); 41.4% in experiment [1] (setting [8]); 39.9% in experiment [1] (setting [9]). Also, the nuclei count, normalised in experiment [1] (setting [10]) was determined as 38.3%; in experiment [1] (setting [11]), 35.1%. Moreover, the p53-positive nuclei, normalised was 104% (active) in experiment [2] (setting [13]); 100% (active) in experiment [2] (setting [14]); 107% (active) in experiment [2] (setting [15]); 106% (active) in experiment [2] (setting [16]); 124% in experiment [2] (setting [17]); 125% in experiment [2] (setting [18]). Besides, the p53-positive nuclei, normalised in experiment [2] (setting [19]) was determined as 127%; in experiment [2] (setting [20]) it was 125%.

The values above are taken from PubChem BioAssay AID1508601 (ICCB-Longwood Screening Facility, Harvard Medical School, 2020).
